# Measured values published in ChEMBL document CHEMBL3433997, “St. Jude Leishmania screening dataset” (2016).
# Molecular target: Glucose transporter (Leishmania mexicana) (UniProt O61059)
# Test: ST_JUDE_LEISH: Cytotoxicity at 2uM final concentration against transgenic Leishmania Mexicana promastigotes LmGT2 that are glucose transport deficient and complemented with the L. Mexicana glucose transporter 2. Activity is measured by DNA content using SYBR green in vitro
# Type: functional
row,SMILES,inhibition [%]
1,CC(C)c1ccc(S(=O)(=O)Nc2cccc(CCN3CCC(N4CCCCC4)CC3)c2)cc1,1.03
2,Cc1cccc(-c2nn(-c3ccccc3)c3[nH]c(=O)c(CNC4CCCC4)cc23)c1,-0.29
3,CC(C)(C)C1CC(=O)CC2C(=O)N(c3ccc(Br)cc3)C(=O)C21 (stereo not given),-1.64
4,COc1cc(C(=O)N2C(c3nccs3)C(C(=O)N(OC)C(C)c3ccccc3)CC2(CC(C)C)C(=O)OC(C)(C)C)ccc1C(C)(C)C (stereo not given),1.29
5,O=C(C1CCCC1)N1CCOC(CCN2CCC(c3ccccc3)CC2)(c2ccc(Cl)c(Cl)c2)C1 (stereo not given),11.7
6,COc1ccc(NC(=O)[C@H](CC(C)C)Nc2cc(C)nc(NCCOc3ccccc3)n2)cc1,-0.23
7,COc1cccc2c(N/N=C/c3ccccc3[N+](=O)[O-])ccnc12,3.87
8,CC(C)(C)c1nn(-c2ccc(Cl)cc2)c2[nH]c(=O)c(CNCc3cccs3)cc12,2.34
9,CC(C)c1ccc(CN2CCC(CNC(=O)c3cc(-c4cccc(C(F)(F)F)c4)cs3)C2)cc1 (stereo not given),3.79
10,Cc1cc(NCCCOc2ccc(Cl)cc2)nc(NCc2ccccc2)n1,7.19
11,CC(C)c1ccc(NS(=O)(=O)c2cccc(C(=O)NC3CCN(CC4CCCCC4)CC3)c2)cc1,1.74
12,CC(=O)Nc1cc(C(=O)Nc2cccc(-c3cccc(-c4nc5cc(C(F)(F)F)ccc5[nH]4)c3)c2)ccc1C,1.84
13,CC(C)NCc1ccc(-c2cccc(-c3nc4cc(C(F)(F)F)ccc4[nH]3)c2)cc1,4.16
14,CC1(C)N=C(NC(=O)c2cc([N+](=O)[O-])cc([N+](=O)[O-])c2)N=C(N)N1OCc1cccc2ccccc12,-0.37
15,CC(=O)Nc1ccc2[nH]cc(C3CCN(CCC4CCN(C(=O)/C=C/c5ccc(Cl)c(Cl)c5)CC4)CC3)c2c1,5.15
16,COc1ccc(CCn2c(=N)c(C(=O)NCc3ccccc3)cc3c(=O)n4ccccc4nc32)cc1,8.6
17,CCCCCCCCc1nc(C)c(Br)c(O)c1Br,0.8
18,CCCCCCNC(=O)C1Cc2c([nH]c3cc(Cl)ccc23)C2(CCN(CCC)CC2)N1 (stereo not given),2.32
19,O=C(Nc1ccccc1)Nc1cccc(-c2cccc(-c3nc4cc(F)ccc4[nH]3)c2)c1,1.59
20,CC(C)CCCC(C)NC[C@@H](O)[C@H](Cc1ccccc1)NC(=O)c1cc(N2CCCC2=O)cc(N(c2ccccc2)S(C)(=O)=O)c1 (stereo not given in full),1.65

row,SMILES,inhibition [%]
1,CCc1c(C(=O)NC2CCC(N3CCC(c4ccccc4OC)CC3)CC2)[nH]c2ccc(OC)cc12 (stereo not given),0.22
2,O=C(N[C@H]1CCN(CCc2ccc(O[C@H]3CCNC3)c(Br)c2)C1)c1ccc(Cl)c(Cl)c1,1.43
3,CC(CN(C)C)C(=O)Nc1ccc(-c2ccc(-c3nc4cc(C(F)(F)F)ccc4[nH]3)cc2)cc1 (stereo not given),9.66
4,COc1ccc(-c2nonc2NC(=O)c2ccc(C(C)(C)C)cc2)cc1OC,-0.16
5,CCCc1cc(Cc2cnc(N)nc2N)cc(CCC)c1OCCCCCC(=O)OCC,2.52
6,NC(=O)c1ccccc1Nc1nc(Nc2cccc(N3CCN(CCO)CC3)c2)ncc1Cl,57.8
7,CCCCNC(=O)[C@H](Cc1ccccc1)NC(=O)c1ccc(O)c(-c2ccc(Cl)c(Cl)c2)c1,3.71
8,Clc1nc2ccccn2c1C=Cc1ccc2ccccc2n1,2.76
9,CCn1cc(CN2C(=O)C(c3ccccc3)(c3ccccc3)N=C2N)cn1,-1.54
10,O=C(/C=C/c1cccc(OC(F)(F)F)c1)NCCCCCN1CCC(c2c[nH]c3ccccc23)CC1,-2.1
11,O=C(/C=C/c1ccc(Cl)c(Cl)c1)NC1CCN(Cc2ccc(O)cc2)CC1,-3.54
12,Cc1ccc(O)cc1Nc1ccnc2cc(-c3csc(CN(C)CCN(C)C)n3)ccc12,0.38
13,CC(=O)CSC(C=Cc1ccc(N(C)C)cc1)=Nc1ccccc1,63.3
14,Cc1cc(C)c2c(c1)C(=NO)CCN2,-0.32
15,Cc1nnsc1C(=O)Nc1cccc(-c2cccc(-c3nc4cc(C(F)(F)F)ccc4[nH]3)c2)c1,6.93
16,CN1CCN(c2ccnc3ccc(NC(=O)N(C)c4ccc(Cl)c(Cl)c4)cc23)CC1,1.72
17,CCCCN(CCCC)CCCCNc1c2ccccc2nc2ccccc12,12.3
18,C#CCOc1ccc2ccccc2c1CNCCCCCCNCc1c(OCC#C)ccc2ccccc12,0.87
19,O=C(NCC1CCC(CNCCCc2ccccc2)CC1)Nc1ccc(Cl)c(Cl)c1 (stereo not given),0.92
20,COc1ccc(CNCc2ccc(-c3ccc(-c4nc5cc(C(F)(F)F)ccc5[nH]4)s3)cc2)cc1,2.4
